The whole screen tested about 310,000 compounds, of which about 1,000 (0.32%) were called active. A selection follows. Results with a measured potency or affinity are listed apart. Unmarked numbers belong to inactive results. No rule for the calls is given here.

As usually defined, the inhibition is the change of the read-out against control, counted positive when it falls.

The experiment can be described thus: Inhibition of PhoP regulon, Salmonella typhi GFP reporter cells, confirmation, 4 h (AID 1850).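 Also: 0% = induced wells with vehicle and 100% = uninduced wells.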 Particulars: Salmonella Typhi PhoP-promoter GFP reporter, fluorescence, at 50 µM, active compounds read high.
Take `COc1ccccc1C(=O)Nc1nnc(SCC(=O)Nc2ccc3c(c2)oc2ccccc23)s1`: the inhibition was -0.02%.
The result for `COc1cc(/C=C2/NC(=O)NC2=O)ccc1OCC(=O)Nc1ccc(F)cc1` reads 1.58%; that for `C=CCn1c(CSc2ccc(C)cc2)n[nH]c1=S`, 2.92%.
On to `Cn1ncc(Cl)c1C(=O)N1CCN(c2ncccn2)CC1`, for which the inhibition was 10.1%.
Take `Cc1cccc(NC(=O)COC(=O)CCCC2=NS(=O)(=O)c3ccccc3N2)c1`: the inhibition is -3.69%.
On to `C=C(C)CC1N(c2cccc(OC)c2)C(=O)C2C(C(=O)O)C3C=CC21O3` (configuration not stated), for which the inhibition was -1.1%.
Turning to `CCCCn1c(=O)[nH]c(=O)c2c1nc(-c1cc(Br)ccc1OC)n2C`, the inhibition is 1.08%.
Regarding `O=C(CSC(=S)N1CCCC1)Nc1ncc(Cl)cc1Cl`, the inhibition was -5.14%.
`CC(O)(CS(=O)(=O)Cc1ccccc1)C(=O)Nc1ccc(C(F)(F)F)cc1` (configuration not stated): the inhibition is 9.99%.
With `CCc1ccccc1NC(=O)COc1cccc(-n2cnnn2)c1`, the inhibition was -5.08%.
The result for `CC(C)OCCCNC(=O)c1ccc(NC(=O)C2=CSCCO2)cc1` reads -8.42%.
Regarding `COc1ccc(S(=O)(=O)N2CCN(c3ncccn3)CC2)cc1[N+](=O)[O-]`, the inhibition was -20.4%.
The result for `Cc1cc(C)n(-c2nc(O)cc(=O)[nH]2)n1` reads -1.88%; that for `Cc1cc(C)n(-c2nnc(C)c(=O)[nH]2)n1`, -0.21%.
As for `Cc1cc(Nc2ccccc2)n(-c2nc3ccccc3[nH]2)n1`, the inhibition was -0.39%.
The result for `Cc1ccc(Nc2cc(C)nn2-c2nc(C)cc(C)n2)cc1` reads 5.85%; that for `FC(F)(F)c1cccc(Oc2cc(C(F)(F)F)nc(-c3ccccn3)n2)c1`, 1.08%; that for `CCOc1ccc(N2C(=O)C3ON(c4ccccc4)C(c4cccs4)C3C2=O)cc1` (configuration not stated), 9.38%.
Take `CCCCC(=O)N1CCN(c2nc3ccc(F)cc3s2)CC1`: the inhibition is -7.63%.
Take `Nc1ccc(Br)c2c1C(=O)c1ccccc1C2=O`: the inhibition was -1.04%.
For `Cc1cc(C)cc(NC2=C(N)C(=O)c3ccccc3C2=O)c1`, the inhibition is -9.49%.
For `O=C1C(=O)c2ccc(-c3ccccc3)cc2-c2ccccc21`, the inhibition is 1.01%.
With `Nc1ccc2c(c1)C(=O)C(=O)c1ccccc1-2`, the inhibition is 6.22%.
The result for `COc1ccc(/C=C/C(=O)c2ccc(O)cc2)cc1CN1CCOCC1` reads -8.66%; that for `CC(=O)Oc1ccc2c(=O)oc(-c3ccccc3C)nc2c1`, -4.89%.
Take `CN(C)CCOC1c2ccccc2C=Cc2ccccc21`: the inhibition was 10.7%.
The result for `O=C1N=C2SCCN2/C1=C\c1ccc(Cl)cc1` reads 3.83%.
`O=C(NCc1nc(-c2ccccc2)no1)c1cccs1`: the inhibition is -6.48%.
For the compound `COc1cccc(/C=N/NC(=O)CN2CC(c3ccccc3)CC2=O)c1O` (configuration not stated), the inhibition was 3.81%.
The result for `COc1cccc(/C=N/NC(=O)CN2CC(c3ccccc3)CC2=O)c1OC` (configuration not stated) reads -3.73%.
The result for `COc1cc(OC)c(C2=NOC(C(=O)N3CCc4ccccc4C3)C2)cc1Cl` (configuration not stated) reads -5.06%; that for `COC(=O)c1cccc(N(CC(=O)NC2CCCCC2)C(=O)CNC(=O)c2cccs2)c1`, 7.52%.
Consider `CCN(CC)c1ccc(CNc2nc3ccccc3n2CCN2CCOCC2)cc1`, for which the inhibition was 6.95%.
For `COc1ccc(CNc2nc3ccccc3n2CCN2CCCCC2)cc1`, the inhibition is -9.45%.
As to `COC(=O)N/N=C/c1ccccc1`, the inhibition was 3.82%.
The result for `COC(=O)N/N=C/c1ccccc1Cl` reads 9.79%; that for `O=C(CSc1ccc2c(c1)OCCO2)NC(=O)Cc1ccccc1`, -0.51%.
For `Cc1cccc(/C=C/c2onc(C)c2S(=O)(=O)N2CCC(C(=O)N3CCCCCC3)CC2)c1`, the inhibition is -16.2%.
Consider `CCOC(=O)c1cc2c(=O)n3ccccc3nc2n(C)c1=NC(=O)c1c(-c2c(F)cccc2Cl)noc1C`, for which the inhibition was -5.85%.
For `CC1CCCCN1CCCNC(=O)c1ccc(Br)cc1` (configuration not stated), the inhibition is 8.17%.
As for `CC(C)CNC(=O)COC(=O)c1ccc(Cl)c(S(=O)(=O)N2CCc3ccccc32)c1`, the inhibition is 1.54%.
`C[C@H](NCCc1ccc(O)cc1)[C@H](O)c1ccc(O)cc1`: the inhibition was -4.37%.
As for `C[C@@H](NCCc1ccc(O)cc1)[C@@H](O)c1ccc(O)cc1`, the inhibition is -9.6%.
The result for `Cc1ccnc(NC(=O)C(C)N2C(=O)c3ccccc3S2(=O)=O)c1` (configuration not stated) reads 6.11%; that for `CCOc1ccccc1NC(=O)NNC(=O)c1ccc2ccccc2c1`, 9%; that for `COc1cccc(-c2nnc(NC(C)=O)o2)c1`, -10.6%.
Turning to `O=C(Nc1nnc(-c2ccco2)o1)c1ccc(Cl)s1`, the inhibition is 2.73%.
Turning to `COCCN(C(=O)COC(=O)C1(C)CC1(Cl)Cl)c1c(N)n(Cc2ccccc2)c(=O)[nH]c1=O` (configuration not stated), the inhibition was -4.07%.
With `O=C(NC1CCN(C(=S)Nc2ccc(F)cc2)CC1)C1CCCCC1`, the inhibition was 1.22%.
Turning to `Cc1ccc(CNC(=O)C2CCC(=O)N(Cc3cccc(C(F)(F)F)c3)C2)o1` (configuration not stated), the inhibition was -2.94%.
Take `Cc1ccc(NC(=O)CNCc2ccccc2)c(Br)c1`: the inhibition is 19.8%.
The result for `Cc1ccc(NC(=O)CNCc2cccs2)cc1Br` reads 2.2%.
The result for `CN(CC(=O)Nc1ccc(Cl)c(Cl)c1)C1CCCCC1` reads 9.2%; that for `CCN(CCC(=O)Nc1cc(OC)cc(OC)c1)Cc1ccccc1`, -6.75%.
On to `O=C(CCN(CCO)Cc1ccccc1)Nc1ccc(Br)cc1`, for which the inhibition is 20.3%.
For the compound `Cc1ccc(NC(=O)CN(C)C2CCCCC2)cc1Cl`, the inhibition was 17.3%.
For `N#Cc1cc(NC(=O)c2ccc(F)cc2)c(=O)n2c1[nH]c1ccccc12`, the inhibition was -0.7%.
As for `CCn1cc(CN2CCC(C(=O)Nc3cccc(-c4cccc(OC)c4)c3)CC2)cn1`, the inhibition is -5.91%.
As to `CN1CCN(C(=O)/C(=C\c2ccccc2)c2ccccc2)CC1`, the inhibition is 3.28%.
Consider `Cc1cccc(-n2cc(-c3ccccc3)c3c(=O)[nH]cnc32)c1`, for which the inhibition was -10.3%.
As for `COc1ccc(CCNC(=O)CN(c2cccc([N+](=O)[O-])c2)S(C)(=O)=O)cc1`, the inhibition is -12%.
For `Cc1ccccc1C(=O)N1CCN(S(=O)(=O)c2ccccc2)CC1`, the inhibition was -4.37%.

(Values after PubChem BioAssay AID1850 (Southern Research Specialized Biocontainment Screening …, 2009).)
